Source: PubChem
The list is not random: actives were taken first. Their share in the collection is about 9.4%.
ELG1 genotoxic = induces genotoxicity in HEK293T cells with luciferase-tagged ELG1. HEK293T ELG1-luciferase reporter, luminescence, 16 h. Potency, µM (highest dose often 46 µM), for inactives: top-dose activity change, positive = activation, usual class: activators. actives 1.3% (n = 330,000); further: % of control where 0% means no effect; nearly all actives have a fitted effect of over 60% in size
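Screening used a luciferase reporter fused to human ELG1 in HEK293T cells. Luminescence was read on a CCD plate imager after 16 hr exposure and 30 min ONE-Glo incubation.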
SMN2 splice up = SMN2 splice variant enhancement. actives 2.8% (n = 210,000). AID 1458. Potency, µM (highest dose often 46.1 µM), for inactives: top-dose activity change, positive = activation, actives largely listed as activators. HEK293 SMN2-luciferase splicing reporter, luminescence, 30-36 h; further: % of control where 0% means no effect; nearly all actives have a fitted effect of over 55% in size
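qHTS luciferase splicing reporter: luminescence rises when SMN2 exon 7 is included in transfected HEK293 cells. Compound exposure lasted 30-36 h at 37C, with 4.5 mM final sodium butyrate as control, followed by a ONE-Glo read.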
Rab9 prom act = activators of Rab9 promoter; Huh7 Rab9 promoter-luciferase reporter, luminescence, 24 h; Potency, µM (series often up to 9.22 µM), for the others: top-dose activation, negative = inhibition, most hits filed as activators; actives 2.8% (n = 320,000); AID 485297; further: % of control where 0% means no effect; nearly all actives have a fitted effect of over 60% in size
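Stable Rab9-luc Huh7, 1500 cells/well, 2 h settle; cmpd in DMSO, 24 h, 37 °C/5% CO2; luciferase reagent 10 min RT; luminescence.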
ELG1 repair inh = inhibitors of ELG1-dependent DNA repair in HEK293T cells. Potency, µM (top dose mostly 46.1 µM), for inactives: at the top dose activity change, negative = inhibition, actives largely listed as inhibitors. HEK293T ELG1-luciferase reporter, luminescence, 16 h; DNA damage induced by 5-fluorouridine. AID 504467. actives 2.3% (n = 330,000); further: on the % scale 0 is the no-effect control and ±100 the full control effect; nearly all actives have a fitted effect of over 55% in size
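5-Fluorouridine DNA damage + compound/DMSO, 2,000 cells/well, 16 h, 37 °C/5% CO2. ONE-Glo, 30 min RT, luminescence. Readout = decrease in reporter signal.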
NPC1 promoter act = activates the NPC1 promoter. Huh7 NPC1 promoter luciferase reporter, 24 h. Potency, µM (titrated, usually from 9.22 µM), for the others: at the highest dose activation, usual class: activators. actives 2.4% (n = 320,000). AID 485313; further: % of control where 0% means no effect; nearly all actives have a fitted effect of over 60% in size
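Stably transfected Huh7 (NPC1 promoter→luciferase), 1500 cells/well in Opti-MEM + 10% FBS, 2 h settle, then compound 24 h at 37 °C. Luminescence after 10 min with Amplite reagent.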
FLuc counter = firefly luciferase modulation, counter-screen for miR-21 project; P08659; purified FLuc, Km substrates, luminescence inhibition; Potency, µM (titrated, usually from 57.5 µM), for inactives: top-dose activity change, negative = inhibition, actives largely listed as inhibitors; actives 6.9% (n = 360,000);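 further: plate controls were vehicle for no effect and reference inhibitor for full effect; nearly all actives have a fitted effect of over 55% in size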
Target sequence (P08659 whole entry, looked up): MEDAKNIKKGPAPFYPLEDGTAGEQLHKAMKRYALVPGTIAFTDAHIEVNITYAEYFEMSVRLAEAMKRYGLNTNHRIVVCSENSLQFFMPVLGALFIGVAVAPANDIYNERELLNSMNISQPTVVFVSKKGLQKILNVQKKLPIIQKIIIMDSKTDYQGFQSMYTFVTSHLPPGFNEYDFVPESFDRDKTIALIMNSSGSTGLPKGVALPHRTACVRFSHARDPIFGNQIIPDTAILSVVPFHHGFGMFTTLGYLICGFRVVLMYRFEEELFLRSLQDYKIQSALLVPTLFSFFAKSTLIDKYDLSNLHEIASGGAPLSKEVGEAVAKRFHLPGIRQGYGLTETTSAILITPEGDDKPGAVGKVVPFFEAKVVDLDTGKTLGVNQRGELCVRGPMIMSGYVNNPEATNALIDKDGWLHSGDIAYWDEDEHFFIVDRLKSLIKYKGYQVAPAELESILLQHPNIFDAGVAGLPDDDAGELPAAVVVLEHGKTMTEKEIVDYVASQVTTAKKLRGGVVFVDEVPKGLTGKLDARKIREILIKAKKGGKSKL
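Biochemical qHTS of compounds, final roughly 60 µM downward over six points, against 10 nM purified firefly luciferase using Km concentrations of substrates (10 uM D-luciferin, 10 uM ATP) in Tris acetate pH 7.5 buffer; luminescence output.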
The depositor's hits bear a star; u = inconclusive; x = no result shown; [ ] = another dose, or the depositor's remark. The call rests on the fitted dose curve; in most records, active means well fitted curve in the direction sought with a large enough effect; inconclusive means small, poorly fitted or top-dose-only effect, or another doubt; inactive means no such curve, though single readings can be large; an effect the other way counts as inactive or inconclusive. Potency means the concentration at half of the fitted maximal effect.

SMILES	ELG1 genotoxic	SMN2 splice up	Rab9 prom act	ELG1 repair inh	NPC1 promoter act	FLuc counter
CC1CN(C(=O)/C(C#N)=C2\N=C(NC(=O)c3ccccc3Cl)c3ccccc32)CC(C)O1 (configuration not stated)	-1%	u	-1%	0%	-5%	2%
Cc1ccc(-c2c(C(=O)N3CCN(c4cc(Cl)ccc4C)CC3)oc(=O)c3ccccc23)cc1	x	0%	x	x	x	3%
COc1cccc(-c2nn(-c3ccccc3)cc2C(=O)O)c1	2%	-18%	-7%	-9%	-4%	u
COc1cc(CNc2ncn[nH]2)ccc1OCc1cccc(C)c1	u	x	u	u	u	19µM*
C[C@@H](CN(C)C)CN1c2ccccc2CCc2ccccc21	x	0%[20.6 µM]	x	x	x	x
Cc1ccc(Nc2nc(N)c([N+](=O)[O-])c(NCCO)n2)cc1C	18%	x	10%	u	20%	15µM*
COc1cc(/C=N/NC(=O)c2ccc(CSc3nc4ccccc4[nH]3)cc2)cc(OC)c1OC	-18%	u	1%	7.3µM*	1%	u
Cc1cc(NC(=O)c2cccc(COc3ccc(Br)cc3)c2)no1	0.65µM*	0.35µM*	0.45µM*	u	0.35µM*	9.5µM*
CCOc1ccc(C(=O)Nc2ccc3nc(SCC(=O)N4CCc5ccccc54)sc3c2)cc1	x	x	x	x	x	-7%
Cn1c(CNC2CCCCC2)nc2ccccc21	-1%	0%	-2%	6%	1%	4%
COc1cccc(-c2ccnc3c(-c4ccccc4)c(C)nn23)c1	x	u	x	x	x	11µM*
CCOC(=O)c1c(NC(=O)C2=C(C)NC(=S)NC2c2ccc(F)cc2)sc(C)c1C (configuration not stated)	-10%	-13%	-4%	7.3µM*	-6%	4%
C=CCn1c(-c2ccc(OC)cc2)nc2ccccc21	0%	u	30%	u	16%	13µM*
COc1cc(/C=N/NC(=O)C2=NNC(=O)C2C)ccc1O (configuration not stated)	-1%	x	1%	0%	3%	u
CC(=O)Nc1c(C(=O)Nc2ccc3c(c2)OCO3)oc2ccccc12	u	x	2.5µM*	u	2.8µM*	11µM*
COc1ccc(CCNC(=O)c2c(C)oc3nc(C)nc(N4CCOCC4)c23)cc1OC	x	x	x	x	x	4%
CSc1ccc(/C=N/N2CCN(c3ccccc3)CC2)cc1	6%	u	u	-2%	u	5%
Cc1cccc2nc(CSc3ccc(Cl)cc3)cn12	u	11µM*	2.2µM*	u	3.2µM*	9.5µM*
Cc1cc(C(=O)Nc2cccc(C(=O)O)c2)c(C)o1	u	u	4µM*	0%	3.5µM*	11µM*
CCOc1ccc(C(=O)O/N=C(\N)c2ccccn2)cc1	u	x	0.5µM*	u	0.1µM*	0.085µM*
Cc1ccc2c(c1)C(=O)CCN2	1%	-1%	-1%	u	1%	4%
O=C(/C=C/Nc1ccc(Oc2ccccc2)cc1)c1ccco1	u	x	0.71µM*	u	0.63µM*	0.85µM*
N#Cc1nc(-c2cccc3ccccc23)oc1NCC#CCOC(=O)c1cccs1	x	x	2%	x	-1%	-20%
C(/C=C\c1ccccc1)=Nc1ccc2c(c1)Cc1ccccc1-2	x	0%[9.22 µM]	x	x	x	x
[O-]/[N+](=C\c1ccc(OC(F)F)cc1)c1ccccc1	12%	-1%	u	u	u	15µM*
Cc1ccc(/C=C(\C#N)C(=O)Nc2c(C)cccc2C)s1	2%	-10%	4%	-15%	7%	-8%
CCn1cc(S(=O)(=O)Nc2ccc3c(c2)OCCO3)cn1	u	x	-9%	u	3%	17µM*
CC(=O)c1cccc(NC(=O)c2ccc3c(=O)n4c(nc3c2)CCCCC4)c1	-6%	14%	23%	-20%	14%	15µM*
